Casp6 inh: blocks human caspase-6 cleavage activity; inhibition, % at 12.5 µM; P55212; 0.53% of 350,000 active; purified caspase-6, Z-VEID-R110 cleavage fluorescence;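 active means mean inhibition across replicates at least about 35%, with every replicate also reaching that limit, limit read from the data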
HDAC3 inhib: human HDAC3 inhibition; O15379; recombinant HDAC3, fluorogenic peptide/trypsin coupled, fluorescence; inhibition, % at 8.3 µM; 0.15% of 320,000 active; AID 2718; in the data active means inhibition above about 26%, passing the limit was not always enough
NSD2 HMT inh: NSD2 (human) methyltransferase inhibition. inhibition, % at 12.5 µM. AID 743445. NSD2 peptide methylation, AlphaScreen, 120 min. 0.54% of 310,000 active; in the data active means inhibition above about 50%
N-glyco inh: blocks N-linked glycosylation in D54 reporter cells; D54 ERlucT glycosylation luciferase reporter, 24 h; percent of 100 nM tunicamycin response; reporter increase, % at 12.5 µM; 0.23% of 360,000 active;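 active means mean luciferase reporter signal, scaled so untreated is 0 and the glycosylation-blocking control 100, at or above a set limit in every replicate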;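 further: luciferase carries N-glycosylation sites so blocking glycosylation raises the light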
C-LANA FP: blocks KSHV LANA C-terminal domain binding to DNA. MBP-C-LANA/FAM-LBS DNA binding, fluorescence polarization. inhibition, % at 9 µM. 0.078% of 340,000 active. AID 504423;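 active means highest replicate inhibition at or above 60% at 9 µM, even if other replicates fall short; inactive means all replicates below 60% inhibition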
Keap1-Nrf2 PPI: disrupts human Keap1 binding to Nrf2 peptide. Keap1 Kelch-Nrf2 peptide fluorescence polarization, 1536-well. inhibition, % at 9.4 µM. 0.15% of 340,000 active. AID 504523. Q14145; in the data active means inhibition above about 12%;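 further: human Keap1 Kelch domain with fluorescein labeled Nrf2 9mer peptide probe; higher means more block of Keap1 binding to Nrf2 peptide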
Target sequence (Q14145 whole entry, looked up, the tested form may be a part): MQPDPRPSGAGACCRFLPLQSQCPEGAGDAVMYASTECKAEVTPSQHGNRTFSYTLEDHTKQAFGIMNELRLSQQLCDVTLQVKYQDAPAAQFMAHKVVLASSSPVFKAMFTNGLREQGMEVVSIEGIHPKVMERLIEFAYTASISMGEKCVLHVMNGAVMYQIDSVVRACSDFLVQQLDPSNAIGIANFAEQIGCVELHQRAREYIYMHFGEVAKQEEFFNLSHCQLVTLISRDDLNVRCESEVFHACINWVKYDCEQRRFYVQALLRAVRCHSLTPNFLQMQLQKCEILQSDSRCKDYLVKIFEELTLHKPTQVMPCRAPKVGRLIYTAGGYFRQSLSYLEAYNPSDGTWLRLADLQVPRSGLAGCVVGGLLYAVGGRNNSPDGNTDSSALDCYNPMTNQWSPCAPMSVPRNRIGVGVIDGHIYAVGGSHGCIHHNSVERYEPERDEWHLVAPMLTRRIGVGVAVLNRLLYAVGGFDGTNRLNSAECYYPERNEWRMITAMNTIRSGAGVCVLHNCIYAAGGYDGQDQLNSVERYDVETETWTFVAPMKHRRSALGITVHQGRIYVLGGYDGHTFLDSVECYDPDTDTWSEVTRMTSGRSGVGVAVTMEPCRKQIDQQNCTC
Alpha artifact: interferes with AlphaScreen signal, flagging NSD2 false positives. AC35, µM (titrated, usually from 10 µM). 9.4% of 1,500 active. shares compounds with NSD2 HMT inh. AID 1053174. AlphaScreen artifact counterscreen, preloaded methylated H4 peptide; call rule not given here
A number is an active result; n = inactive; x = no result shown. The list is not random: actives were taken first. Their share in the collection is about 1.1%.

SMILES | Casp6 inh | HDAC3 inhib | NSD2 HMT inh | N-glyco inh | C-LANA FP | Keap1-Nrf2 PPI | Alpha artifact
Cc1cc(=O)cc(C)n1-c1ccc(O)cc1 | n | n | 71.4 | n | n | n | n
O=C(NCCc1ccccn1)C1CCCN1S(=O)(=O)c1ccc(Cl)cc1 (stereo unspecified) | x | n | 119.4 | n | n | n | n
O=C(NC(c1ccc(Cl)cc1)c1cc(Cl)c2cccnc2c1O)c1cccnc1 (stereo unspecified) | x | n | 63 | n | n | n | n
CSc1nnc2c(n1)OC=Nc1ccccc1-2 | x | n | 67.3 | n | n | n | n
O=C1CC(N2CCOCC2)=NN1c1ccc([N+](=O)[O-])cc1 | n | n | 110 | n | n | n | n
CCn1c(SC(=O)NC2CCCCC2)nnc1-c1cccs1 | x | n | 59 | n | n | n | n
Cc1noc(C)c1NC(=O)N(C)C[C@@H]1Oc2c(NC(=O)C3CC3)cccc2C(=O)N([C@H](C)CO)C[C@H]1C | n | x | x | x | x | x | x
COc1ccccc1N(CC(=O)NCC1CCCO1)C(=O)CNS(=O)(=O)c1ccc(C)cc1 (stereo unspecified) | x | n | 68.6 | n | n | n | n
COc1ccc(C(=O)N[C@H](C(=O)NCc2ccc(C)cc2)C(C)C)cc1 | n | n | 75.3 | n | n | n | n
CO[C@H]1CN(C)C(=O)c2ccc(NC(=O)C3CCC3)cc2OC[C@@H](C)N(CC2CCCCC2)C[C@H]1C | n | x | x | x | x | x | x
NC(=O)c1c(NC(=O)c2ccncc2)sc2c1CCCC2 | n | n | n | n | n | n | x
C[C@H]1CN([C@@H](C)CO)C(=O)c2cccc(NC(=O)C3CC3)c2O[C@@H]1CN(C)Cc1ccc(C(=O)O)cc1 | n | x | x | x | x | x | x
CN(C)Cc1cc(O)c(CN(C)C)cc1O | n | n | 86.1 | n | n | n | n
CSc1nnc2c(n1)OC=Nc1ccc(Br)cc1-2 | n | n | n | n | n | n | x
CCOC(=O)C1=C(C)N(C)C(=S)NC1c1ccccc1Cl (stereo unspecified) | x | n | 96.0 | n | n | n | n
C[C@H]1CN([C@@H](C)CO)C(=O)Cc2cc(NC(=O)Nc3ccc(F)cc3)ccc2O[C@@H]1CN(C)C(=O)Nc1ccc2c(c1)OCO2 | n | x | x | x | x | x | x
O=C(N/N=C/c1ccnc2ccccc12)c1ccccc1O | n | n | n | n | n | n | x
Cc1ccc(S(=O)(=O)N(C)CC(=O)NCCCn2ccnc2)cc1 | n | n | 114.7 | n | n | n | n
Cc1cc(C(=O)c2ccccc2)cc(C)c1O | n | x | n | n | n | n | x
Cc1cccc(NC(=O)CSCC(=O)NCc2cccc(C(F)(F)F)c2)c1 | n | n | 97.9 | n | n | n | n
Cc1ccc(S(=O)(=O)/N=C2\C=C(NS(=O)(=O)c3ccccc3)C(=O)c3ccccc32)cc1 | n | x | 105.2 | n | n | n | 9.94µM
COc1cccc(-c2ccc([C@@H]3[C@@H](CO)N4CCCCN(C(=O)NC(C)C)C[C@@H]34)cc2)c1 | n | x | x | x | x | x | x
COc1ccccc1NC(=S)Nc1cccc2cnccc12 | n | n | 82.1 | n | n | n | n
COc1ccc(-c2ccc3n(c2=O)C[C@@H]2[C@@H](CO)[C@H](C(=O)N(C)C)[C@H]3N2Cc2cncnc2)cc1 | n | x | x | x | x | x | x
CC(C)NC(=O)Nc1ccc2c(c1)C(=O)N([C@H](C)CO)C[C@H](C)[C@@H](CN(C)Cc1ccc(Cl)c(Cl)c1)OCCCC[C@H](C)O2 | n | x | x | x | x | x | x
SMILES | Casp6 inh | HDAC3 inhib | NSD2 HMT inh | N-glyco inh | C-LANA FP | Keap1-Nrf2 PPI | Alpha artifact
Cc1cc(=O)cc(C)n1-c1ccc(Cl)cc1 | n | n | n | n | n | n | x
Cn1c(=O)cc(SCC(=O)N2CCCC2)c2ccc(Cl)cc21 | x | n | n | x | n | n | x
COc1ccc(-n2c(C)nc3sc4c(c3c2=O)CCCC4)cc1 | x | n | n | x | x | x | x
Cc1cc(C)n(CCC(=O)N2CCN(S(=O)(=O)c3ccccc3)CC2)n1 | n | n | 54.0 | n | n | n | n
COc1ccc(C(C(=O)NC(C)(C)C)N(C(=O)CCC(=O)Nc2cc(C)on2)c2ccccc2F)cc1 (stereo unspecified) | n | n | 77.3 | n | n | n | n
Cc1ccccc1-c1cnc2c(c1)C(=O)N([C@@H](C)CO)C[C@@H](C)[C@@H](CN(C)C(=O)CN(C)C)O2 | n | x | x | x | x | x | x
CCCCn1cnc2c(=S)nc(N)[nH]c21 | n | n | 56.9 | n | n | n | n

Screening results as filed in PubChem.
